Laboratory results: PubChem BioAssay (Tox21)
Records with an inconclusive call do not appear. The source made the active and inactive calls. Unless noted, calls follow the shape of the dose curve; as a rule, active = well fitted curve in the direction sought with a large enough effect in the repeat runs; inconclusive = weak or mixed curves; inactive = no such curve, though single readings can be large; an effect the other way counts as inactive or inconclusive.

Legend:
[1] = tested on: thyroid hormone receptor (rat, GH3 cells); assay: qHTS assay to identify small molecule agonists of the thyroid receptor (TR) signaling pathway (AID 743066; calls by dose curve)
[2] = target: Estrogen receptor (Homo sapiens) (UniProt P03372); assay: qHTS assay to identify small molecule antagonists of the estrogen receptor alpha (ER-alpha) signaling pathway (AID 743069; active = well fitted curve in the direction sought with a large enough effect in the signal ratio in the repeat runs, not every such curve was filed as active; the % refers to the signal ratio)
How it was run: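 Estradiol-stimulated ER-alpha-UAS-bla HEK293 cells, 18 hr compound exposure at 37C. LiveBLAzer B/G substrate, 2 hr RT, fluorescence read.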

[3] = qHTS assay to identify small molecule antagonists of the estrogen receptor alpha (ER-alpha) signaling pathway - cell viability counter screen (AID 743074; calls by dose curve;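 also: HEK293 cells carrying ER-alpha-UAS-bla reporter stimulated with 17beta-estradiol; nearly all actives have a fitted effect of over 45% in size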)
[4] = target: Estrogen receptor (Homo sapiens) (UniProt P03372); assay: qHTS assay to identify small molecule agonists of the estrogen receptor alpha (ER-alpha) signaling pathway (AID 743075; calls by dose curve;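 also: HEK293 GripTite cells with ER-alpha and UAS-driven beta-lactamase reporter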)
[5] = qHTS assay to identify small molecule antagonists of the estrogen receptor alpha (ER-alpha) signaling pathway using the BG1 cell line - cell viability counter screen (AID 743081);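 also: compound given together with 17beta-estradiol as the ER stimulus; series mostly up to about 70 µM; nearly all actives have a fitted effect of over 45% in size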
Aromatase (Homo sapiens) = Aromatase (Homo sapiens) (UniProt P11511); assay: qHTS assay to identify aromatase inhibitors (AID 743083); also: series mostly up to about 70 µM; nearly all actives have a fitted effect of over 55% in size
[6] = qHTS assay to identify aromatase inhibitors - cell viability counter screen (AID 743084);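 also: cells stimulated with testosterone during compound exposure; nearly all actives have a fitted effect of over 55% in size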
[7] = target: Aryl hydrocarbon receptor (Homo sapiens) (UniProt P35869); assay: qHTS assay to identify small molecule that activate the aryl hydrocarbon receptor (AhR) signaling pathway (AID 743085);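 also: HG2L7.5c1 human HepG2 liver cells with stably integrated DRE-driven firefly reporter; series mostly up to about 70 µM; nearly all actives have a fitted effect of over 15% in size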
How it was run: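 Reporter assay in engineered HepG2 line HG2L7.5c1, whose plasmid carries twenty dioxin responsive elements upstream of firefly luciferase. Treatment lasted 24 h at 37C; ONE-Glo luminescence gauged induction.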

[8] = qHTS assay to identify small molecule that activate the aryl hydrocarbon receptor (AhR) signaling pathway - cell viability counter screen (AID 743086);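 also: HepG2 liver cells carrying the AhR DRE luciferase reporter; series mostly up to about 70 µM; nearly all actives have a fitted effect of over 45% in size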
How it was run: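 HepG2-AhR-luc (HG2L7.5c1) cells, 4000/well, were preincubated 5 h at 37C, exposed to compound in qHTS format for 24 hr at 37C, then given CellTiter-Fluor for 30 min; viability was read as fluorescence in the reporter wells.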

[9] = qHTS assay to identify small molecule antagonists of the peroxisome proliferator-activated receptor gamma (PPARg) signaling pathway - cell viability counter screen (AID 743194); also: nearly all actives have a fitted effect of over 55% in size
How it was run: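 PPARg-UAS-bla HEK293H cells were plated, rested 5 h at 37 C, then treated with compounds plus rosiglitazone (50 nM final) for 17 h at 37 C; viability was then read by CellTiter-Glo luminescence after 30 min at room temperature.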

[10] = qHTS assay for small molecule agonists of the antioxidant response element (ARE) signaling pathway (AID 743202; active = well fitted activation curve with a large enough effect in the signal ratio in the repeat runs, not every such curve was filed as active; the % refers to the signal ratio)
How it was run: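 Compounds delivered in DMSO to ARE-bla HepG2 cells (2,000 cells/well, pre-incubated 5 h) and left 16 h at 37 C. LiveBLAzer B/G FRET substrate then added for 2 h at RT before fluorescence reading.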

[11] = qHTS assay for small molecule agonists of the antioxidant response element (ARE) signaling pathway - cell viability counter screen (AID 743203; calls by dose curve; also: nearly all actives have a fitted effect of over 55% in size)
How it was run: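 Seeded at 2,000 cells/well, ARE-bla HepG2 cells were incubated 5 hrs before compound addition. After 16 hrs of treatment at 37C with 5% CO2, CellTiter-Glo reagent was added and luminescence read 30 min later.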

[12] = qHTS assay for small molecule activators of the heat shock response signaling pathway - cell viability counter screen (AID 743209); also: nearly all actives have a fitted effect of over 50% in size
How it was run: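 First, HSE-bla HeLa cells were seeded at 1500 cells/well and kept overnight at 37 C. Next, compounds were pinned in and incubated 5 h. After the FRET substrate step, CellTiter-Glo was added and luminescence read 30 min later.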

[13] = qHTS assay for small molecule activators of the heat shock response signaling pathway (AID 743210; active = well fitted activation curve with a large enough effect in the signal ratio in the repeat runs, with a control signal flat, not every such curve was filed as active; the % refers to the signal ratio;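 also: HeLa cells with beta-lactamase reporter driven by heat shock elements; series mostly up to about 63 µM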)
How it was run: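 Reporter gene assay: HeLa cells stably bearing an HSE-bla construct, compound treatment 5 h at 37 C, LiveBLAzer substrate 2.5 h at RT, fluorescence intensity.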

[14] = qHTS assay to identify small molecule agonists of the peroxisome proliferator-activated receptor delta (PPARd) signaling pathway - cell viability counter screen (AID 743211); also: nearly all actives have a fitted effect of over 55% in size
How it was run: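 Multiplexed format: after the 2 h room-temperature LiveBLAzer B/G FRET step, CellTiter-Glo was added to the same wells. Luminescence after 30 min gave cell viability; compound exposure was 17 h at 37C.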

[15] = qHTS assay to identify small molecule antagonists of the estrogen receptor alpha (ER-alpha) signaling pathway using the BG1 cell line (AID 743080; calls by dose curve;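 also: BG1 cells stimulated with 17beta-estradiol alongside compound; series mostly up to about 70 µM; nearly all actives have a fitted effect of over 25% in size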)
How it was run: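 Luciferase inhibition measured with ONE-Glo after 30 min at RT in BG1Luc4E2 cells given test compounds and 17beta-estradiol for 21.5 h at 37 C; CellTiter-Fluor viability read in the same wells beforehand.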

[16] = target: Peroxisome proliferator-activated receptor gamma (Homo sapiens) (UniProt P37231); assay: qHTS assay to identify small molecule agonists of the peroxisome proliferator-activated receptor gamma (PPARg) signaling pathway (AID 743094; active = well fitted activation curve with a large enough effect in the signal ratio in the repeat runs, not every such curve was filed as active; the % refers to the signal ratio)
How it was run: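 Quantitative HTS agonist mode: stable HEK293H line with UAS-beta-lactamase reporter under PPARg control, 17 h compound exposure at 37C, fluorescence after 1 h FRET substrate loading at room temperature.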

[17] = target: Estrogen receptor (Homo sapiens) (UniProt P03372); assay: qHTS assay to identify small molecule agonists of the estrogen receptor alpha (ER-alpha) signaling pathway using the BG1 cell line (AID 743079); also: nearly all actives have a fitted effect of over 20% in size
[18] = target: Peroxisome proliferator-activated receptor gamma (Homo sapiens) (UniProt P37231); assay: qHTS assay to identify small molecule antagonists of the peroxisome proliferator-activated receptor gamma (PPARg) signaling pathway (AID 743191; calls by dose curve; also: series mostly up to about 63 µM; nearly all actives have a fitted effect of over 30% in size)
How it was run: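 GeneBLAzer PPARg UAS-bla HEK293H cells carrying a UAS-driven beta-lactamase reporter were plated at 3000 cells/well, preincubated 5 h at 37C, then given compound for 17 h at 37C; LiveBLAzer B/G FRET substrate was read after 1 h at room temperature.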

Measured: Potency

Aryl hydrocarbon receptor (Homo sapiens), sequence (P35869 whole entry, looked up): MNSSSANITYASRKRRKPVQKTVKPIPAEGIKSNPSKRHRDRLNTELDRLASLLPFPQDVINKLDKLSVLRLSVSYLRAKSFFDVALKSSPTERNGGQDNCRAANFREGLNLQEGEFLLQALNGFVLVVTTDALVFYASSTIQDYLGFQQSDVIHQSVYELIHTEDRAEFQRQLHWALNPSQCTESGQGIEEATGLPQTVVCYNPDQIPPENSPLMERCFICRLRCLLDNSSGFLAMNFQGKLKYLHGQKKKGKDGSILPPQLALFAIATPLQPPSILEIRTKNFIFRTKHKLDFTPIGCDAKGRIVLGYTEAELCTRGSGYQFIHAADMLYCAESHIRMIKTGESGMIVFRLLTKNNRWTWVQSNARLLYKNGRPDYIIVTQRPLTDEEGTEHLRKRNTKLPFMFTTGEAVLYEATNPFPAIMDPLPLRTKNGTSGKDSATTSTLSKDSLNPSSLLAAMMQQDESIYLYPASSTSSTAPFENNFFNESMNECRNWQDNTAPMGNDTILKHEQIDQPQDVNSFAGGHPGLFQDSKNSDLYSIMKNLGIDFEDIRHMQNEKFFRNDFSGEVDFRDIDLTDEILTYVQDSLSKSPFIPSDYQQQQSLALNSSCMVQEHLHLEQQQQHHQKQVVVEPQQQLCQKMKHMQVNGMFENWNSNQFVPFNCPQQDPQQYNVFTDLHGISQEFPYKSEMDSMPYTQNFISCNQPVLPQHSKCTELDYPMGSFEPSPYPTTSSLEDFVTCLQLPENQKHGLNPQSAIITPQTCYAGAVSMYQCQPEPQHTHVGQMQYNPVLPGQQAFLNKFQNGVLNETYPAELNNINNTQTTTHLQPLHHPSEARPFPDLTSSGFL
Peroxisome proliferator-activated receptor gamma (Homo sapiens), sequence (P37231 whole entry, looked up): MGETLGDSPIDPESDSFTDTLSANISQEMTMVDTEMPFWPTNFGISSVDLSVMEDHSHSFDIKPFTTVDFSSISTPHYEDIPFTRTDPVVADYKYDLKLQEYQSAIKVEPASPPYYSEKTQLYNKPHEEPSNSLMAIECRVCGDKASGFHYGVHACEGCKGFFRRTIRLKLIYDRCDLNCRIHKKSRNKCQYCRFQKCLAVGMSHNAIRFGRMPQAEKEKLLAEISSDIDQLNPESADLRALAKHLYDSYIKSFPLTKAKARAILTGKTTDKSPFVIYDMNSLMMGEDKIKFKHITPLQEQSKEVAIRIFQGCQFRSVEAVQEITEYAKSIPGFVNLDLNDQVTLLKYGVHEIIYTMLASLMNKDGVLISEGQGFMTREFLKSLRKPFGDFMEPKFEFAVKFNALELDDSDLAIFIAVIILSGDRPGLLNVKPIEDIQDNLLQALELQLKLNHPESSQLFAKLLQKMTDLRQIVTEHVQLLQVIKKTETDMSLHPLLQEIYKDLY
Aromatase (Homo sapiens), sequence (P11511 whole entry, looked up): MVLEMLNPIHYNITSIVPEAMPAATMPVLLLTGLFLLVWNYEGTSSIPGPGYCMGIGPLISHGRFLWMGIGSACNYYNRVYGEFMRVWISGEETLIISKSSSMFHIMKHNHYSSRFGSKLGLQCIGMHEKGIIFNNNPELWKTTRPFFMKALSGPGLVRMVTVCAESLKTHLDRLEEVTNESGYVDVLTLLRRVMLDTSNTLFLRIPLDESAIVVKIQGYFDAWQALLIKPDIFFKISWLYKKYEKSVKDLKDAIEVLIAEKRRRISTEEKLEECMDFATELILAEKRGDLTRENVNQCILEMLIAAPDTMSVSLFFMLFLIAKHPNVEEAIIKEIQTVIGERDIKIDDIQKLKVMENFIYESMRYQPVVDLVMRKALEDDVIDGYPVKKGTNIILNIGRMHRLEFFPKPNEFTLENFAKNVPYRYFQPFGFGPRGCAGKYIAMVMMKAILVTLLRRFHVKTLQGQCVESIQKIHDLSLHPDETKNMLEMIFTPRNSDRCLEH
Estrogen receptor (Homo sapiens), sequence (P03372 whole entry, looked up): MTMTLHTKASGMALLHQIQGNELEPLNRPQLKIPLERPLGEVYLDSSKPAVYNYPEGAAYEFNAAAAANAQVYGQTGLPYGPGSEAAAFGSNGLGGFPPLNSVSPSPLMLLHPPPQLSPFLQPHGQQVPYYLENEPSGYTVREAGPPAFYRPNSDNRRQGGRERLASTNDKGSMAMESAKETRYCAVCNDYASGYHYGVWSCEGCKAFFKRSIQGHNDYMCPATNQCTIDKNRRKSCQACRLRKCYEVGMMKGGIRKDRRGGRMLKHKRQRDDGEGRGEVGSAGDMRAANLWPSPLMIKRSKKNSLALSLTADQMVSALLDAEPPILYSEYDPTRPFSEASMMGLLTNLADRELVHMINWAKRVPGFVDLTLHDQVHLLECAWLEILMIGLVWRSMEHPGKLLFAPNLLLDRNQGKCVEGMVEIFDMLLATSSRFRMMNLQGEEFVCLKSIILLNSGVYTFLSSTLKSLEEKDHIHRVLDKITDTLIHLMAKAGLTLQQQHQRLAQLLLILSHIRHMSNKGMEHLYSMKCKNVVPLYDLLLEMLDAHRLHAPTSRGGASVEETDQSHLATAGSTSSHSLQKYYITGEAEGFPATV

C[N+]1(C)CCCC(OC(=O)C(O)(c2ccccc2)c2ccccc2)C1 (stereo not drawn)
not listed: [15] | [16] | [17] | [18]
inactive: all other assays above

c1coc(CNc2ncnc3nc[nH]c23)c1
not listed: [10] | [17] | [18]
inactive: all other assays above

CO[C@@]1(NC(=O)CSC[C@@H](N)C(=O)O)C(=O)N2C(C(=O)O)=C(CSc3nnnn3C)CS[C@@H]21
not listed: [5] | [10]
inactive: all other assays above

O=C(O)CCSCCC(=O)O
not listed: [2]
inactive: all other assays above

C[C@@H]1C[C@H]2[C@@H]3C[C@H](F)C4=CC(=O)C(Cl)=C[C@]4(C)[C@@]3(F)[C@@H](O)C[C@]2(C)[C@@]1(O)C(=O)CO
not listed: [2] | [10] | [13] | [15] | [18]
inactive: all other assays above

NCCCC(N)(C(=O)O)C(F)F (stereo not drawn)
inactive: [1] | [3] | [5] | [8] | [9] | [10] | [11] | [14]

CC[C@H]1OC(=O)[C@H](C)[C@@H](O[C@H]2C[C@@](C)(OC)[C@@H](O)[C@H](C)O2)[C@H](C)[C@@H](O[C@@H]2O[C@H](C)C[C@H](N(C)C)[C@H]2O)[C@](C)(OC)C[C@@H](C)C(=O)[C@H](C)[C@@H](O)[C@]1(C)O
not listed: [5] | [10]
inactive: all other assays above

CO/N=C(\C(=O)N[C@@H]1C(=O)N2C(C(=O)O)=C(CSc3nc(=O)c(O)nn3C)CS[C@H]12)c1csc(N)n1
not listed: [12] | [13] | [17]
inactive: all other assays above

CCC(C)(CN(C)C)OC(=O)c1ccccc1 (stereo not drawn)
not listed: [2] | [4] | [10] | [15] | [16] | [17] | [18]
inactive: all other assays above
